FECH_inh: inhibitors of human ferrochelatase | 20,000 compounds, 3.3% hits | purified FECH, Ni-mesoporphyrin absorbance 550 nm | calls only at 10 µM (by protocol) | P22830;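 active means enzyme reaction rate more than 3 SD below the solvent-only control wells on the same plate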;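 further: lower slope than DMSO wells means FECH inhibition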
Target sequence (P22830 whole entry, looked up): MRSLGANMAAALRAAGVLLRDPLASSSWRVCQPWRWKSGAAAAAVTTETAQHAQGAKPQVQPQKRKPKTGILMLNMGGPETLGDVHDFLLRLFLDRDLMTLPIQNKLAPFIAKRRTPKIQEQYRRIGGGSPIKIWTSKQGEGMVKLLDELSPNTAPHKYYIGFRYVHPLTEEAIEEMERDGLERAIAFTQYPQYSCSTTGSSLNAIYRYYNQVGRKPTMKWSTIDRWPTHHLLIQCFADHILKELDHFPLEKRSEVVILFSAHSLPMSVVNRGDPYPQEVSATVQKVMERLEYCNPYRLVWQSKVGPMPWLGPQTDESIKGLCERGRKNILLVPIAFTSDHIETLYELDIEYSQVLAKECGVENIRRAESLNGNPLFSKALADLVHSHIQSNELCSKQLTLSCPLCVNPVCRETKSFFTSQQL
Active calls of the source: *; i = inactive; + = active, no number. The entries come from a sample that favours hits as a whole.

SMILES FECH_inh
NC(=O)c1ccccc1NC(=O)c1cccn(Cc2cccc(Cl)c2)c1=O i
O=C(Nc1ccon1)c1cccn(Cc2cccc(Cl)c2)c1=O +
Cc1ccc(CN2CCCN(Cc3ccccc3C)S2(=O)=O)cc1 i
O=C(c1ccc2c(c1)OCO2)N1C[C@H](c2ccccc2)[C@@H]2[C@H]1C1CCN2CC1 i
NC(=O)c1ccc(NC(=O)c2cccn(Cc3cccc(Cl)c3)c2=O)cc1 i
